Laboratory results from PubChem BioAssay (NCATS).
A number with no mark means an inactive call. Results filed as inconclusive are left out. A call without a number means that no potency is given here. The source made the active and inactive calls. Unless noted, the call rests on the fitted dose curve; in most records, active means well fitted curve in the direction sought with a large enough effect; inconclusive means small, poorly fitted or top-dose-only effect, or another doubt; inactive means no such curve, though single readings can be large; an effect the other way counts as inactive or inconclusive. Non-standard residues stand in square brackets, D forms with d. Residues, ends and D or L forms follow the SMILES beside them.

Legend:
[1] = target: Cytochrome P450 1A2 (Homo sapiens) (UniProt P05177); assay: p450-cyp1a2 (AID 410; calls by dose curve; further: potency means the concentration at half of the fitted maximal effect)
Chain of Cytochrome P450 1A2 (Homo sapiens) (P05177 whole entry, looked up): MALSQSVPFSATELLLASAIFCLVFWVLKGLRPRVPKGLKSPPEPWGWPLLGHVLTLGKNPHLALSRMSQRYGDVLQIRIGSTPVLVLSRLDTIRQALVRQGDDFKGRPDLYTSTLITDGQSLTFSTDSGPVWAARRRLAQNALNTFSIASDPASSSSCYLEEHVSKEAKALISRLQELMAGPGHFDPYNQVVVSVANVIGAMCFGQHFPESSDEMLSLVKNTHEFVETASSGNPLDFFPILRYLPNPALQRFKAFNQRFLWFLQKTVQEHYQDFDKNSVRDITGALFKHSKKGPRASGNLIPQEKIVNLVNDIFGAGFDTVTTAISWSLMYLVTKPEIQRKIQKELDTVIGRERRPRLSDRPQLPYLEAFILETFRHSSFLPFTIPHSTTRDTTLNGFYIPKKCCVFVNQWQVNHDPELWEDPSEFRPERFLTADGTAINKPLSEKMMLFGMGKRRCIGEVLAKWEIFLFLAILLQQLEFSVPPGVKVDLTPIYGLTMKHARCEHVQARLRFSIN
Method in brief: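 Human CYP1A2 (20nM) demethylated Luciferin-ME at its Km (100uM) in 100mM KPO4. After 10 min compound preincubation, NADPH regeneration ran the reaction 60 min at room temperature. Luciferin was read by luminescence, normalized to 57 uM furafylline.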

[2] = target: Glucocorticoid receptor (Homo sapiens) (UniProt P04150); assay: GR-GFP Redistribution (AID 450;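 active means compounds whose dose series gives a full or clear partial fitted curve of increased nuclear translocation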; further: potency means the concentration at half of the fitted maximal effect); conditions: U2OS GR-GFP nuclear translocation, laser cytometry, 2 h
Chain of Glucocorticoid receptor (Homo sapiens) (P04150 whole entry, looked up, the tested form may be a part): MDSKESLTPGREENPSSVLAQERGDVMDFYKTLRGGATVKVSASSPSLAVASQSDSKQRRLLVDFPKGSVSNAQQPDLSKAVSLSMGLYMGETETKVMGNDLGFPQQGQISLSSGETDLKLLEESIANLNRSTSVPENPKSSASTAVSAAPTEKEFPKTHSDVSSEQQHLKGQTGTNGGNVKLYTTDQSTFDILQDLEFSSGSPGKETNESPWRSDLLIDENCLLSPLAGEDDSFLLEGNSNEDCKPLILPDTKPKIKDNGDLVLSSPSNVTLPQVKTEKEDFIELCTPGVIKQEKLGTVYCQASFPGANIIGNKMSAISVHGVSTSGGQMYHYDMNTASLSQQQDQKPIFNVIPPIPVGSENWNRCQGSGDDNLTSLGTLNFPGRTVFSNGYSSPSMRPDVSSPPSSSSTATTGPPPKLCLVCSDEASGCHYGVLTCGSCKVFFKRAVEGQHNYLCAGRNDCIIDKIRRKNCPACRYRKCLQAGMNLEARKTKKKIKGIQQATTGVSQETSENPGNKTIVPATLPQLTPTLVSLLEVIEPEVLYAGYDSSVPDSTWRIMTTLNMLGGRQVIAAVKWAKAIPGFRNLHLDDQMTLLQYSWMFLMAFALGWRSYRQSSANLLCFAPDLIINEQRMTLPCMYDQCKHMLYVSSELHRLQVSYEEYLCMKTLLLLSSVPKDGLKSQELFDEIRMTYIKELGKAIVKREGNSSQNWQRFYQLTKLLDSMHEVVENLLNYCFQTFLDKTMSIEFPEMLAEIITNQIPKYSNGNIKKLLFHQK

[3] = target: Glucocorticoid receptor (Homo sapiens) (UniProt P04150); assay: GR-EFC Redistribution (AID 451; calls by dose curve; further: potency means the concentration at half of the fitted maximal effect); conditions: CHO-K1 GR-EFC translocation, beta-gal luminescence, 2 h
Method in brief: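 Translocation of GR-ED fusion to nuclear EA restores b-gal, read by luminescence after 1 h room-temperature detection. Engineered CHO-K1 biosensor cells, 1,000/well, exposed 2 h at 37 C to titrations up to 46 uM final.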

[4] = target: 3',5'-cyclic-AMP phosphodiesterase 4B (Homo sapiens) (UniProt Q07343); assay: qHTS Assay for Inhibitors of PDE-IV (AID 607; active means well fitted activation curve with a large enough effect in the main read-out, with a control signal flat, not every such curve was filed as active)
Chain of 3',5'-cyclic-AMP phosphodiesterase 4B (Homo sapiens) (Q07343 whole entry, looked up): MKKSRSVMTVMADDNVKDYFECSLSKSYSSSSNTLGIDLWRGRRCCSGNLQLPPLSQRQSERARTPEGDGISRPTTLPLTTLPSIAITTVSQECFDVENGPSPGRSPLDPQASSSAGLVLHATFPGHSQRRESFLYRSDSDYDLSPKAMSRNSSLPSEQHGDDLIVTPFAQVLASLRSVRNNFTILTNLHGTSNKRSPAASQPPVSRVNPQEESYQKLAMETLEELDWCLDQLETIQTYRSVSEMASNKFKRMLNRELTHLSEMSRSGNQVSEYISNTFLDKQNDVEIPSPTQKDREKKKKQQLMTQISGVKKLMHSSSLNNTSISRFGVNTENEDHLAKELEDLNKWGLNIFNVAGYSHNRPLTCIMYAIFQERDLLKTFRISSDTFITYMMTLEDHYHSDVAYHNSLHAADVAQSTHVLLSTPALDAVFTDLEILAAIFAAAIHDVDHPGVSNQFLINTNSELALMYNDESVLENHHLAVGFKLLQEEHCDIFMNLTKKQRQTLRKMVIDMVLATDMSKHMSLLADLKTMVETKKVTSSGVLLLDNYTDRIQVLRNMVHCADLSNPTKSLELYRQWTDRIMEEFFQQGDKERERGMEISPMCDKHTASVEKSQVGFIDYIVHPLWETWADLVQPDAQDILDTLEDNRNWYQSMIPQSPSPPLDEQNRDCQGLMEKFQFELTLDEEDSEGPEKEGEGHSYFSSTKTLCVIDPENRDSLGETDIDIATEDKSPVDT
Method in brief: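 Live HEK293 cells with a modified cyclic nucleotide-gated (CNG) channel report intracellular cAMP via membrane-potential dye fluorescence (ex 535/em 590 nm). Endogenous PDE-IV was targeted. Compounds were tested at up to 22.9 uM final; RO 20-1724 100 uM served as control.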

[5] = target: Cytochrome P450 3A4 (Homo sapiens) (UniProt P08684); assay: qHTS Assay for Activators of Cytochrome P450 3A4 (AID 885); further: nearly all actives have a fitted effect of over 65% in size
Chain of Cytochrome P450 3A4 (Homo sapiens) (P08684 whole entry, looked up): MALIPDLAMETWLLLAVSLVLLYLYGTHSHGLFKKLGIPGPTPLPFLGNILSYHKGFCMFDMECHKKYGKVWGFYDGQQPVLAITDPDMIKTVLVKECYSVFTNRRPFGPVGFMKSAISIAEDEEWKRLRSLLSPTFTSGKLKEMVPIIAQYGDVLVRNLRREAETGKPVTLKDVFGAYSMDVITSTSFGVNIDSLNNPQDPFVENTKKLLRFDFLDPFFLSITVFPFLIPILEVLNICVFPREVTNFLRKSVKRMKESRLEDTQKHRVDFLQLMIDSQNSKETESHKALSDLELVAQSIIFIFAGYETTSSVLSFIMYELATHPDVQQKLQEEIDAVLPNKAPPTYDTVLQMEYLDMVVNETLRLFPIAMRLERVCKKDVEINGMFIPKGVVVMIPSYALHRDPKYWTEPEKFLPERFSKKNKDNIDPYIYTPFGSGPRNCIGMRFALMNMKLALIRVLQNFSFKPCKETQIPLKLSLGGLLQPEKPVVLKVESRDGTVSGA
Method in brief: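 Quantitative HTS format: compounds preincubated with 20nM human CYP3A4 and Luciferin-PPXE substrate at KM, reaction started by NADPH regeneration, stopped after 60 min, luciferase luminescence read 20 min later.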

[6] = target: DNA dC->dU-editing enzyme APOBEC-3G (Homo sapiens) (UniProt Q9HC16); assay: qHTS for inhibitors of Vif-A3G interactions: Validation (AID 588379)
Chain of DNA dC->dU-editing enzyme APOBEC-3G (Homo sapiens) (Q9HC16 whole entry, looked up): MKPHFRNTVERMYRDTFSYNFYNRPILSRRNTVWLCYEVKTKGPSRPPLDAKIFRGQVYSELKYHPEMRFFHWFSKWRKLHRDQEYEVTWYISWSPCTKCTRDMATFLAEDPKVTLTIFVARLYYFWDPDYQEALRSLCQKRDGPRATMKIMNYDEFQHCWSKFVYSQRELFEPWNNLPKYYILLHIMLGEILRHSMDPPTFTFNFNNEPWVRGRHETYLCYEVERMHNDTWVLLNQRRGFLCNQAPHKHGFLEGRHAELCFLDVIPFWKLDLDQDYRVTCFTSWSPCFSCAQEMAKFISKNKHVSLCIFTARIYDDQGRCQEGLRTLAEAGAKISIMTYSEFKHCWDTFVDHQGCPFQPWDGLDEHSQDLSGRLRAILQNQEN
Method in brief: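 HeLa cells stably expressing Vif and A3G-eYFP, 700 cells/well, incubated overnight at 37 deg C, then exposed to compound overnight at 37 deg C. Inhibition of Vif-mediated degradation read as increased yellow fluorescence (Ex 488/Em 500-530) by laser-scanning cytometry.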

[7] = tested on: Zika virus NS2B-NS3 protease; assay: Primary screen GU AMC qHTS for Zika virus inhibitors (AID 1347154); further: nearly all actives have a fitted effect of over 70% in size; further: potency means the concentration at half of the fitted maximal effect
Method in brief: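 Fluorogenic AMC-substrate cleavage by noncovalent NS2B-NS3 protease complex (25 nM, pH 8.0 Tris buffer with Tween 20) followed for 15 minutes at room temperature (~20% conversion). Percent inhibition from ex340/em450 signal change, fitted by 4-parameter Hill equation.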

[8] = Primary qHTS for small molecule stabilizers of the endoplasmic reticulum resident proteome: Secreted ER Calcium Modulated Protein (SERCaMP) assay (AID 1508630)
Method in brief: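 GLuc-SERCaMP-expressing SH-SY5Y cells, pretreated 16 h with compound, are challenged with thapsigargin to empty ER calcium stores; after 4 h, coelenterazine is added directly to the medium and luminescence is imaged.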

[9] = target: Mitogen-activated protein kinase 10 (Mus musculus) (UniProt Q61831); assay: JNK3 AlphaScreen Assay (AID 530; active means well fitted curve in either direction with a large enough effect, not every such curve was filed as active;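 further: kinase came from lysate of stimulated human HepG2 cells; signal reports phosphorylation of biotinylated GST-cJun 1-79 at Ser73 with 10 µM ATP; series mostly up to about 57 µM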)
Method in brief: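 Room-temperature AlphaScreen kinase assay; pre-activated HepG2 lysate as JNK3 source, biotin-GST-cJun(1-79) substrate, 10 uM ATP, compound 15 min preincubation.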

[10] = target: Cytochrome P450 2C9 (Homo sapiens) (UniProt P11712); assay: qHTS Assay for Inhibitors and Substrates of Cytochrome P450 2C9 (AID 883); further: potency means the concentration at half of the fitted maximal effect; nearly all actives have a fitted effect of over 60% in size
Chain of Cytochrome P450 2C9 (Homo sapiens) (P11712 whole entry, looked up): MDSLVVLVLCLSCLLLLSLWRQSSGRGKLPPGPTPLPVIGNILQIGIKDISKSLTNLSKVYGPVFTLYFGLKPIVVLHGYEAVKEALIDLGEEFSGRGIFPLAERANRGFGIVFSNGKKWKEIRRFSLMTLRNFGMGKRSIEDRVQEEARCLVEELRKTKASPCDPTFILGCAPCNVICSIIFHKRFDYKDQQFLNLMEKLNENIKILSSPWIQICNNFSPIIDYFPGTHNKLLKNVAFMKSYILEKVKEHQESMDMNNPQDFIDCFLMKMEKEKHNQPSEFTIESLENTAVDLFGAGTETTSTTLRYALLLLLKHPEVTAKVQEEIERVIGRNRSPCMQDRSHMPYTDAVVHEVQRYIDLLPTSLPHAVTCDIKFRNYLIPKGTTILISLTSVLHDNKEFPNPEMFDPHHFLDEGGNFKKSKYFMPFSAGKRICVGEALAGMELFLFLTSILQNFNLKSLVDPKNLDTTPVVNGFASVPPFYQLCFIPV
Method in brief: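 Turnover of Luciferin-H (100uM, KM) by 10nM human CYP2C9 was measured over 60 min at 37C with NADPH regeneration; inhibitors and some substrates reduce luminescence. Data normalized to sulphaphenazole 57uM.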

[11] = target: Cytochrome P450 2C19 (Homo sapiens) (UniProt P33261); assay: qHTS Assay for Inhibitors and Substrates of Cytochrome P450 2C19 (AID 899); further: potency means the concentration at half of the fitted maximal effect; nearly all actives have a fitted effect of over 60% in size
Chain of Cytochrome P450 2C19 (Homo sapiens) (P33261 whole entry, looked up): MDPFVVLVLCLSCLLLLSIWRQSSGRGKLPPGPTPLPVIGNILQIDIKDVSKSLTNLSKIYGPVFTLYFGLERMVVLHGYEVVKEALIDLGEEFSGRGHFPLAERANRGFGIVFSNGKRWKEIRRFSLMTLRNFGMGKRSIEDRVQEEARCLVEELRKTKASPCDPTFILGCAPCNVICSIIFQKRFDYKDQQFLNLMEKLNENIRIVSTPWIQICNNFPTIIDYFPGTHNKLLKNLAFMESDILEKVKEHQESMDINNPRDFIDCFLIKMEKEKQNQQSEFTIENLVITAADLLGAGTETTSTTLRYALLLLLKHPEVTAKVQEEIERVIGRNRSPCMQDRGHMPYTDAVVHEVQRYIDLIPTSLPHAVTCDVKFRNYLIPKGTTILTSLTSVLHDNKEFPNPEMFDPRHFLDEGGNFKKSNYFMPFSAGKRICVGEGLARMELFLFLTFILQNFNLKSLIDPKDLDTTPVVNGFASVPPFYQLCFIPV
Method in brief: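 Reactions contain 5nM enzyme, 10uM Luciferin-H EGE (KM) and 50mM KPO4; compound preincubates 10 min at 37C, NADPH regeneration starts turnover for 60 min. Luminescence after detection reagent gives activity.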

[12] = target: Ubiquitin carboxyl-terminal hydrolase 1 (Homo sapiens) (UniProt O94782); assay: Inhibitors of USP1/UAF1: Pilot qHTS (AID 504865);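 further: rhodamine fluorescence freed from ubiquitin-rhodamine substrate followed over time; top concentration of the series differs between compounds; nearly all actives have a fitted effect of over 35% in size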
Chain of Ubiquitin carboxyl-terminal hydrolase 1 (Homo sapiens) (O94782 whole entry, looked up): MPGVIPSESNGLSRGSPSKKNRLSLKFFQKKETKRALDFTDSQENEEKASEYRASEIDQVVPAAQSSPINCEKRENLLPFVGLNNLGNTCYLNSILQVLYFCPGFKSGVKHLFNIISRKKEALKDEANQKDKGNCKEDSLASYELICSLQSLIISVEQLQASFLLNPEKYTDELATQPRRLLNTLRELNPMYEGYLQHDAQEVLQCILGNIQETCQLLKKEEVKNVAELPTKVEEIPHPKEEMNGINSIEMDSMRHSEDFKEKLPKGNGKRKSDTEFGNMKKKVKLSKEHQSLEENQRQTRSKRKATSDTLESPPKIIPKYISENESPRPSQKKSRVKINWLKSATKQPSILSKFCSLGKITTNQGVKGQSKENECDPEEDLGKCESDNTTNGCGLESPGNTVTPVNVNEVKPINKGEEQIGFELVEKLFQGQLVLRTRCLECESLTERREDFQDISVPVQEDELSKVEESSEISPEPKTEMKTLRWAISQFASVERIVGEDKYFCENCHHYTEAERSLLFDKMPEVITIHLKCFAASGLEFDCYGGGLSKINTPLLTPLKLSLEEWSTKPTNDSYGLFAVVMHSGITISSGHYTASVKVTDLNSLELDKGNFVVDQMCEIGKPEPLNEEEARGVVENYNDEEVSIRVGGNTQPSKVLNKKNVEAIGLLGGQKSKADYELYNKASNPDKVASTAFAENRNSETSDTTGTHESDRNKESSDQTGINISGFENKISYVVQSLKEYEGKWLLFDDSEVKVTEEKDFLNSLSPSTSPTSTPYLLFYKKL
Method in brief: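 1nM USP1/UAF1 + cpd, 15 min RT; start w/ Ub-Rho 150nM final; kinetic FL 480/540 nm, 6 reads q60 s. Buffer 50mM HEPES pH 7.8, 0.5mM EDTA, 1mM TCEP, 0.01% Tween-20, 0.1 mg/ml BSA.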

[13] = target: Cytochrome P450 3A4 (Homo sapiens) (UniProt P08684); assay: qHTS Assay for Inhibitors and Substrates of Cytochrome P450 3A4 (AID 884); further: potency means the concentration at half of the fitted maximal effect; nearly all actives have a fitted effect of over 50% in size
Method in brief: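 20 nM human CYP3A4 with 25 uM Luciferin-PPXE (at KM) in 200 mM KPO4, preincubated 10 min with compound; NADPH regeneration started a 60 min RT reaction. Luciferin detected by luminescence, normalized to 57 uM ketoconazole as full inhibition.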

Which Potency [1] does the source give for Cc1nc2ccc(NC(=O)Nc3ccnc4cccnc34)cc2o1 here?
The Potency was 1 µM (active).

What about the Potency [2] of the same compound?
Its Potency is greater than 46 µM.

What about the Potency [3] of the same compound?
The Potency was greater than 46 µM.

And the Potency [4]?
The Potency was “inactive”.

What about the Potency [5] of the same compound?
Its Potency is “inactive”.

What about the Potency [6] of the same compound?
The Potency was “inactive”.

And the Potency [7]?
The Potency was “inactive”.

What about the Potency [8] of the same compound?
The Potency was “inactive”.

For CCCCOC(=O)c1cc2c(cn1)[nH]c1ccccc12, which Potency [1] is on record?
Its Potency is 0.158 µM (active).

And the Potency [2]?
Its Potency is greater than 46 µM.

And the Potency [3]?
Its Potency is greater than 46 µM.

And the Potency [9]?
Its Potency is “inactive”.

And the Potency [10]?
The Potency was 7.94 µM (active).

And the Potency [5]?
Its Potency is “inactive”.

What about the Potency [11] of the same compound?
The Potency was 5.01 µM (active).

What about the Potency [6] of the same compound?
Its Potency is “inactive”.

What about the Potency [7] of the same compound?
Its Potency is “inactive”.

And the Potency [8]?
The Potency was “inactive”.

Which Potency [1] does the source give for CC1(C)CC(=O)C([C@H]2C3=C(CC(C)(C)CC3=O)Oc3ccccc32)C(=O)C1 here?
The Potency was “inactive”.

What about the Potency [2] of the same compound?
Its Potency is greater than 46 µM.

What about the Potency [3] of the same compound?
Its Potency is greater than 46 µM.

What about the Potency [9] of the same compound?
Its Potency is “inactive”.

And the Potency [4]?
The Potency was “inactive”.

And the Potency [5]?
The Potency was “inactive”.

And the Potency [12]?
Its Potency is “inactive”.

What about the Potency [6] of the same compound?
The Potency was “inactive”.

What about the Potency [7] of the same compound?
Its Potency is “inactive”.

And the Potency [8]?
Its Potency is “inactive”.

For c1ccc2sc(N3CCN(Cc4ccc5c(c4)OCO5)CC3)nc2c1, which Potency [1] is on record?
The Potency was 1 µM (active).

What about the Potency [2] of the same compound?
The Potency was greater than 46 µM.

And the Potency [3]?
The Potency was greater than 46 µM.

What about the Potency [9] of the same compound?
The Potency was “inactive”.

And the Potency [13]?
The Potency was 0.631 µM (active).

What about the Potency [5] of the same compound?
The Potency was “inactive”.

What about the Potency [12] of the same compound?
The Potency was “inactive”.

And the Potency [6]?
The Potency was “inactive”.

What about the Potency [7] of the same compound?
Its Potency is “inactive”.

What about the Potency [8] of the same compound?
Its Potency is “inactive”.

Which results are given for N[C@H](C(=O)O)c1nn[nH]n1?
Potency [1]: inactive; Potency [2]: > 46 µM; Potency [3]: > 46 µM; Potency [9]: inactive; Potency [12]: inactive; Potency [6]: inactive; Potency [7]: inactive; Potency [8]: inactive

Which results are given for CSCC[C@H](C=O)NC(=O)[C@H](CC(C)C)NC(=O)[C@H](CC(C)C)NC(C)=O (Ac-Leu-Leu-[dM]-aldehyde)?
Potency [1]: inactive; Potency [2]: > 46 µM; Potency [3]: > 46 µM; Potency [9]: inactive; Potency [4]: inactive; Potency [12]: inactive; Potency [6]: inactive; Potency [7]: inactive; Potency [8]: inactive

What does the source list for N[C@@H](Cc1cc(-c2ccc(Cl)cc2Cl)cc(CP(=O)(O)O)c1O)C(=O)O?
Potency [1]: 20 µM (active); Potency [2]: > 46 µM; Potency [3]: > 46 µM; Potency [9]: inactive; Potency [4]: inactive; Potency [6]: inactive; Potency [7]: 23.8 µM (active); Potency [8]: inactive

With CCCCCCc1c(C[C@H](N)C(=O)O)o[nH]c1=O as the compound, how does the Potency [1] read?
The Potency was 31.6 µM (active).

What about the Potency [2] of the same compound?
The Potency was greater than 46 µM.

And the Potency [3]?
The Potency was greater than 46 µM.

And the Potency [9]?
The Potency was “inactive”.

And the Potency [12]?
The Potency was “inactive”.

And the Potency [6]?
Its Potency is “inactive”.

What about the Potency [7] of the same compound?
Its Potency is “inactive”.

And the Potency [8]?
The Potency was “inactive”.

For O[C@H](CCCN1CCN(c2ncc(F)cn2)CC1)c1ccc(F)cc1, which Potency [1] is on record?
The Potency was 31.6 µM (active).

What about the Potency [2] of the same compound?
The Potency was greater than 46 µM.

And the Potency [3]?
The Potency was greater than 46 µM.

What about the Potency [9] of the same compound?
Its Potency is “inactive”.

What about the Potency [4] of the same compound?
The Potency was “inactive”.

And the Potency [12]?
Its Potency is “inactive”.

What about the Potency [6] of the same compound?
The Potency was “inactive”.

What about the Potency [7] of the same compound?
Its Potency is “inactive”.

And the Potency [8]?
Its Potency is “inactive”.
